Source: PubChem BioAssay (The Scripps Research Institute Molecular Screening Center)
MOR-DOR ag – agonists of human mu-delta opioid receptor heterodimerization. cells, OPRM1-OPRD1 heterodimerization, luminescence. hit rate 0.3% among 340,000. activation, % at 9.3 µM. P35372+P41143; in the data active = activation above about 18%;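 note: 0% = vehicle-treated cells and 100% = reference agonist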
HTR5A ag ctr – HTR5A agonism, opioid heterodimer counter-screen | HTR5A agonist assay, luminescence, cell-based | hit rate 0.61% among 340,000 | AID 504692 | activation, % at 9.3 µM; in the data active = activation mostly above about 9.5%, no sharp cut-off; inactive = mostly below about 7.6%;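 note: 0% = cells with vehicle only and 100% = reference agonist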
Target sequence (P47898 whole entry, looked up): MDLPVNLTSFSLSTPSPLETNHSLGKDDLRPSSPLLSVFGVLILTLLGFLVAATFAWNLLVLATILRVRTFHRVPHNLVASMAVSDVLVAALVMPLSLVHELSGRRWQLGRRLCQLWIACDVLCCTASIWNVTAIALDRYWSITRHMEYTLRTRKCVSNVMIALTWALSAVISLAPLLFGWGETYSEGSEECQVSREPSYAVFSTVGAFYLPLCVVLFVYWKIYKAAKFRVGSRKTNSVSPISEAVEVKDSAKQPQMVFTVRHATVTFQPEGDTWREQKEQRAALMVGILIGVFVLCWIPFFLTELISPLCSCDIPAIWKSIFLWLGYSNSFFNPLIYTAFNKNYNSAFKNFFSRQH
HTR5A inv ag – inverse agonist of human HTR5A in OPRM1-OPRD1 counter-screen; hit rate 0.083% among 340,000; AID 504634; HTR5A cell line, luminescence, inverse agonism; inhibition, % at 9.3 µM; P47898; in the data active = inhibition mostly above about 23%, no sharp cut-off; inactive = mostly below about 18%;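 note: 0% = cells with DMSO and 100% = no-cell wells with DMSO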
MOR-DOR inv ag – mu-delta opioid heterodimer inverse agonism. P35372+P41143. inhibition, % at 9.3 µM. cell-based MOR-DOR heterodimer luminescence. hit rate 0.21% among 340,000; in the data active = inhibition above about 22%, passing the limit was not always enough;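 note: 0% = cells with DMSO and 100% = wells without cells with DMSO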
Numbers without * were called inactive. Most compounds without a hit are left out; they make up all but 1.1% or so of the library.

SMILES	MOR-DOR ag	HTR5A ag ctr	HTR5A inv ag	MOR-DOR inv ag
Cc1nc(C)c(C(=O)NNS(=O)(=O)c2ccccc2)s1	-1	10*	-28	7
NS(=O)(=O)c1ccc(CNS(=O)(=O)c2ccc3ccccc3c2)cc1	-4	-5	5	21
COc1ccc(N(C(=O)c2cc3ccccc3oc2=O)C2C=CS(=O)(=O)C2)c(OC)c1 (stereo unspecified)	-4	3	-8	18
Nc1nc(=O)c2ccccc2s1	-3	6	-22	15
CCOC(=O)CNC(=O)CSc1nc(N(C)C)nc(N2CCOCC2)n1	3	11*	-11	-13
Nn1c(SCC(=O)Nc2ccc(OC(F)F)cc2)nnc(Cc2ccccc2)c1=O	-1	1	-2	10
O=C(CCN1C(=O)/C(=C/c2ccccc2)SC1=S)NCCc1ccc(O)cc1	11	14*	-55	-61
C[C@]12c3[nH]c4cc(-c5ccco5)ccc4c3CCN1C(=O)[C@@H](CC(=O)NCCC1=CCCCC1)C[C@@H]2C(=O)N1CCOCC1	-3	0	-1	15
COc1ccc(OC)c(NP2(=O)OCC(C)([N+](=O)[O-])CO2)c1 (stereo unspecified)	-1	-1	3	5
Cc1nn(-c2ccc(Cl)cc2)c(=O)c2ccccc12	-3	-4	10	17
Cc1ccc2cc(CN(Cc3ccc(F)cc3)Cc3nnnn3C3CCCC3)c(=O)[nH]c2c1	5	-3	7	-32
CCCSC1=C(C#N)C(c2ccc(OC)cc2)C2=C(CC(C)(C)CC2=O)N1 (stereo unspecified)	-1	11*	-40	3
Cc1ccc(OCC(=O)N2CCN(c3nnc(-c4ccccc4)c4ccccc34)CC2)cc1	0	9.0*	4	-1
c1ccc2c(c1)CCN(c1ncnc3c1[nH]c1ccccc13)C2	52*	9	-16	-324
O=c1[nH]c2ccccc2cc1-c1nnn(-c2ccc(F)cc2)n1	0	0	-2	-2
COc1cccc(C2CC(=O)Nc3cc(OC)c(OC)cc32)c1 (stereo unspecified)	-1	1	-4	6
CC(C)CCN(CCC(C)C)C(CO)(CO)CO	-1	0	1	6
O=C(CSCc1cc(=O)n2ccsc2n1)Nc1ccccc1	-3	-2	8	14
CN(Cc1ccccn1)C(=O)C1CCC(=O)N(Cc2cccc(C(F)(F)F)c2)C1 (stereo unspecified)	-3	6	0	15
COc1ccc(NC(=O)Nc2cccc(C(F)(F)F)c2)cn1	5	13*	-35	-24
COc1ccc(-c2ccc(SCC(=O)N3CCCC3)nn2)cc1OC	0	11*	-20	0
CC(=O)Nc1sc(N/N=C\c2ccco2)nc1-c1cccs1	2	-3	-1	-8
COc1ccc(CCNC(=O)CN2C(=O)NC(Cc3c[nH]c4ccccc34)C2=O)cc1 (stereo unspecified)	-1	1	-5	5
CN1CCN(C2=C(NS(=O)(=O)c3cccs3)C(=O)c3ccccc3C2=O)CC1	2	8	-22	-10
COC(=O)c1ccc(NC(=O)COc2ccc(C3C(C#N)=C(N)Oc4c3ccc3ccccc43)cc2OC)cc1 (stereo unspecified)	1	14*	-31	-6
SMILES	MOR-DOR ag	HTR5A ag ctr	HTR5A inv ag	MOR-DOR inv ag
O=C(CCl)N=c1sccn1Cc1cccc2ccccc12	74*	73*	-21	-396
CCOC(=O)C1(CCOc2ccccc2)CCN(Cc2cccc(OC)c2O)CC1	7	-1	5	-33
COc1ccc(Cc2nnc(SCc3c(C)noc3C)n2C2CCCCC2)cc1OC	1	12*	-59	-6
CC(C)(C)OC(=O)C[C@@H]1C/C=C\C[C@@H](CC(=O)N(CCO)Cc2ccccc2)C(=O)NC[C@@H](c2ccccc2)OC1=O	-6	-3	18	29
COc1cccc(NC(=O)Nc2nc(-c3ccc(OC)c(OC)c3)cs2)c1	29*	25*	-68	-154
CC(NS(=O)(=O)c1ccc(Cl)cc1)C(=O)N1CCOCC1 (stereo unspecified)	-1	5	-14	7
OC(CNCCc1ccccc1)COc1ccc(OCC(O)CNCCc2ccccc2)cc1 (stereo unspecified)	-1	-3	2	7
CCn1nc(C(=O)OCC(=O)N2CCc3ccccc32)c2ccccc2c1=O	-2	14*	-45	10
CC(C)(C)c1ccc(C(=O)c2c[nH]c(C(=O)NCCc3ccccn3)c2)cc1	-2	9.4*	-26	8
CCOC(=O)CNc1nc(Cl)nc(Nc2ccc(C)cc2)n1	3	14*	6	-18
Cc1ccc(NC(=O)Cn2c(=O)oc3ccccc32)c(C)c1	-2	0	-1	9
CC1(C)C(c2cccs2)=NC(c2ccccc2)N1O (stereo unspecified)	-3	5	-14	14
Cn1c2ccccc2c(=O)c2ccc(NCCc3cccs3)cc21	6	14*	-19	-35
CCc1ccc(N(CC(=O)NCc2ccc(F)cc2)C(=O)c2csnn2)cc1	-2	9.4*	-23	10
COc1ccc(CN2c3c(Br)cccc3C(=O)CS2(=O)=O)cc1	-2	-5	17*	11
CC(C)C[C@@H](COc1ccccc1)N1CCN(Cc2ccccc2)CCC1=O	9	5	-15	-53
O=C(N/N=C/c1ccccc1OC(F)F)c1cc(-c2ccncc2)nc2ccccc12	1	12*	-3	-7
CNC(=S)NCCN1CCOCC1	-1	13*	14	7
O=C1[C@H]2[C@@H](c3ccc(Cl)cc3)N3C(=O)N(c4cccc(F)c4)C(=O)[C@@]3(Cc3ccc(Cl)cc3)[C@H]2C(=O)N1C1CCCCC1	-3	1	11	14
COC(=O)c1c(NC(=O)CSc2ncn[nH]2)sc(C)c1C	1	13*	-32	-4
CCC(C)Sc1ccc(-c2nc3ccc(C)cn3c2NCc2ccccc2)cc1OC (stereo unspecified)	8	11*	-33	-46
Cc1cc(C(=O)COC(=O)c2ccc3c(c2)OCO3)c(C)n1CC1CCCO1 (stereo unspecified)	-1	2	-5	5
Cn1c(=O)c2nc(NCc3ccccc3)sc2n(C)c1=O	-2	-2	10	12
CCC(C)Sc1cc(-c2nc3ccc(C)cn3c2NCc2ccccc2)ccc1OC (stereo unspecified)	21*	16*	10	-124
COCCC(=O)Nc1ccc2c(c1)CN(C(=O)c1ccc(CSC)o1)CC2	-2	11*	-41	10
SMILES	MOR-DOR ag	HTR5A ag ctr	HTR5A inv ag	MOR-DOR inv ag
CC(C)c1ccc(NC(=O)CC2Oc3ccccc3NC2=O)cc1 (stereo unspecified)	-1	-1	3	6
N#CCCN(C(=O)COC(=O)CCc1nc2ccccc2c(=O)[nH]1)c1ccc(F)cc1	-1	10*	-38	7
CS(=O)(=O)c1ncc(Cl)c(C(=O)Nc2ccc(OC(F)F)cc2)n1	-7	-3	10	35*
CCCNC(=O)CCc1c(C)nc2nc(C)nn2c1C	-1	0	-4	8
Clc1ccc(CN2CCc3c([nH]c4ccccc34)C2)cc1Cl	10	14*	-52	-50
Clc1ccc(C2Nc3cccc4cccc(c34)N2)cc1	0	15*	3	0
